# B1: unnamed (peptide)
# chain: VFQFQMPTTPISTKM
# B2: unnamed (peptide)
# chain: WTQRRGPLVVYAEDN
# B3: unnamed (peptide)
# chain: TKPTPPPKPSHLKPK
# Molecular target: AgAbp1
# Experiment: SPOT peptide array binding signal intensity (averaged, normalized) (arbitrary units (background-subtracted, floor 0; scale differs between SH3 domains)); higher = stronger binding of the SH3 domain to the peptide
# Method in brief: (§1)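 Binding signal refers to normalized, background-subtracted spot intensity averaged over replicates, expressed in arbitrary units that differ between domains. GST-fused SH3 domains from four yeast species were incubated at 10 μg/ml overnight at 4°C on cellulose membranes of synthetic 15-mer peptides with cysteines replaced by serines. Bound protein was detected with anti-GST antibody, an HRP anti-mouse secondary and luminol, and quantified with Genespotter.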
row,Binder,SPOT peptide array binding signal intensity
1,B1,≤ 0
2,B2,≤ 0
3,B3,784

# Molecular target: AgBbc1
# Experiment: as above
# Method in brief: as §1
row,Binder,SPOT peptide array binding signal intensity
1,B1,10
2,B2,7
3,B3,125

# Molecular target: AgBem1-D1
# Experiment: as above
# Method in brief: as §1
row,Binder,SPOT peptide array binding signal intensity
1,B1,132
2,B2,102
3,B3,≤ 0

# Molecular target: AgBzz1-D1
# Experiment: as above
# Method in brief: as §1
row,Binder,SPOT peptide array binding signal intensity
1,B1,22.5
2,B2,11
3,B3,150

# Molecular target: AgBzz1-D2
# Experiment: as above
# Method in brief: as §1
row,Binder,SPOT peptide array binding signal intensity
1,B1,9
2,B2,22.5
3,B3,13

# Molecular target: AgCyk3
# Experiment: as above
# Method in brief: as §1
row,Binder,SPOT peptide array binding signal intensity
1,B1,1
2,B2,0.5
3,B3,0.5

# Molecular target: AgFus1
# Experiment: as above
# Method in brief: as §1
row,Binder,SPOT peptide array binding signal intensity
1,B1,346
2,B2,35.5
3,B3,≤ 0

# Molecular target: AgHof1
# Experiment: as above
# Method in brief: as §1
row,Binder,SPOT peptide array binding signal intensity
1,B1,5
2,B2,15.5
3,B3,3.5

# Molecular target: AgHse1
# Experiment: as above
# Method in brief: as §1
row,Binder,SPOT peptide array binding signal intensity
1,B1,428
2,B2,20.5
3,B3,18

# Molecular target: AgLsb1
# Experiment: as above
# Method in brief: as §1
row,Binder,SPOT peptide array binding signal intensity
1,B1,2
2,B2,4
3,B3,0.5

# Molecular target: AgLsb4
# Experiment: as above
# Method in brief: as §1
row,Binder,SPOT peptide array binding signal intensity
1,B1,≤ 0
2,B2,17.5
3,B3,≤ 0

# Molecular target: AgMyo5
# Experiment: as above
# Method in brief: as §1
row,Binder,SPOT peptide array binding signal intensity
1,B1,14.8
2,B2,3
3,B3,≤ 0

# Molecular target: AgNbp2
# Experiment: as above
# Method in brief: as §1
row,Binder,SPOT peptide array binding signal intensity
1,B1,344
2,B2,≤ 0
3,B3,≤ 0

# Molecular target: AgRvs167
# Experiment: as above
# Method in brief: as §1
row,Binder,SPOT peptide array binding signal intensity
1,B1,1.33
2,B2,1.17
3,B3,2.67

# Molecular target: AgSho1
# Experiment: as above
# Method in brief: as §1
row,Binder,SPOT peptide array binding signal intensity
1,B1,251
2,B2,4
3,B3,72

# Molecular target: AgSla1-D1-D2
# Experiment: as above
# Method in brief: as §1
row,Binder,SPOT peptide array binding signal intensity
1,B1,1.5
2,B2,20
3,B3,≤ 0

# Molecular target: AgSla1-D3
# Experiment: as above
# Method in brief: as §1
row,Binder,SPOT peptide array binding signal intensity
1,B1,3
2,B2,2
3,B3,≤ 0

# Molecular target: CaAbp1-D1
# Experiment: as above
# Method in brief: as §1
row,Binder,SPOT peptide array binding signal intensity
1,B1,59
2,B2,≤ 0
3,B3,655

# Molecular target: CaAbp1-D2
# Experiment: as above
# Method in brief: as §1
row,Binder,SPOT peptide array binding signal intensity
1,B1,116
2,B2,≤ 0
3,B3,1210

# Molecular target: CaBbc1
# Experiment: as above
# Method in brief: as §1
row,Binder,SPOT peptide array binding signal intensity
1,B1,34
2,B2,27.2
3,B3,159

# Molecular target: CaBem1-D1
# Experiment: as above
# Method in brief: as §1
row,Binder,SPOT peptide array binding signal intensity
1,B1,111
2,B2,3
3,B3,≤ 0

# Molecular target: CaBzz1-D1
# Experiment: as above
# Method in brief: as §1
row,Binder,SPOT peptide array binding signal intensity
1,B1,152
2,B2,286
3,B3,1030

# Molecular target: CaBzz1-D2
# Experiment: as above
# Method in brief: as §1
row,Binder,SPOT peptide array binding signal intensity
1,B1,101
2,B2,142
3,B3,357

# Molecular target: CaCyk3
# Experiment: as above
# Method in brief: as §1
row,Binder,SPOT peptide array binding signal intensity
1,B1,13
2,B2,18
3,B3,≤ 0

# Molecular target: CaFus1
# Experiment: as above
# Method in brief: as §1
row,Binder,SPOT peptide array binding signal intensity
1,B1,820
2,B2,190
3,B3,≤ 0

# Molecular target: CaHof1
# Experiment: as above
# Method in brief: as §1
row,Binder,SPOT peptide array binding signal intensity
1,B1,0.5
2,B2,1.5
3,B3,1.5

# Molecular target: CaHse1
# Experiment: as above
# Method in brief: as §1
row,Binder,SPOT peptide array binding signal intensity
1,B1,303
2,B2,6.25
3,B3,5.75

# Molecular target: CaLsb1
# Experiment: as above
# Method in brief: as §1
row,Binder,SPOT peptide array binding signal intensity
1,B1,2.5
2,B2,6.5
3,B3,0.5

# Molecular target: CaLsb4
# Experiment: as above
# Method in brief: as §1
row,Binder,SPOT peptide array binding signal intensity
1,B1,407
2,B2,29.5
3,B3,≤ 0

# Molecular target: CaMyo5
# Experiment: as above
# Method in brief: as §1
row,Binder,SPOT peptide array binding signal intensity
1,B1,92.8
2,B2,26
3,B3,1

# Molecular target: CaNbp2
# Experiment: as above
# Method in brief: as §1
row,Binder,SPOT peptide array binding signal intensity
1,B1,985
2,B2,44.5
3,B3,≤ 0

# Molecular target: CaRvs167
# Experiment: as above
# Method in brief: as §1
row,Binder,SPOT peptide array binding signal intensity
1,B1,32.7
2,B2,12.2
3,B3,4

# Molecular target: CaRvs167-3
# Experiment: as above
# Method in brief: as §1
row,Binder,SPOT peptide array binding signal intensity
1,B1,4.5
2,B2,3.5
3,B3,6

# Molecular target: CaSho1
# Experiment: as above
# Method in brief: as §1
row,Binder,SPOT peptide array binding signal intensity
1,B1,922
2,B2,32
3,B3,44.5

# Molecular target: CaSla1-D1-D2
# Experiment: as above
# Method in brief: as §1
row,Binder,SPOT peptide array binding signal intensity
1,B1,404
2,B2,≤ 0
3,B3,9.5

# Molecular target: CaSla1-D3
# Experiment: as above
# Method in brief: as §1
row,Binder,SPOT peptide array binding signal intensity
1,B1,454
2,B2,0.25
3,B3,0.5

# Molecular target: ScAbp1
# Experiment: as above
# Method in brief: as §1
row,Binder,SPOT peptide array binding signal intensity
1,B1,4
2,B2,1
3,B3,1010

# Molecular target: ScBbc1
# Experiment: as above
# Method in brief: as §1
row,Binder,SPOT peptide array binding signal intensity
1,B1,≤ 0
2,B2,≤ 0
3,B3,≤ 0

# Molecular target: ScBem1-D1
# Experiment: as above
# Method in brief: as §1
row,Binder,SPOT peptide array binding signal intensity
1,B1,1
2,B2,11.5
3,B3,1.5

# Molecular target: ScBzz1-D1
# Experiment: as above
# Method in brief: as §1
row,Binder,SPOT peptide array binding signal intensity
1,B1,10
2,B2,28
3,B3,4

# Molecular target: ScBzz1-D2
# Experiment: as above
# Method in brief: as §1
row,Binder,SPOT peptide array binding signal intensity
1,B1,25
2,B2,58
3,B3,59.5

# Molecular target: ScCyk3
# Experiment: as above
# Method in brief: as §1
row,Binder,SPOT peptide array binding signal intensity
1,B1,13
2,B2,10
3,B3,≤ 0

# Molecular target: ScFus1
# Experiment: as above
# Method in brief: as §1
row,Binder,SPOT peptide array binding signal intensity
1,B1,327
2,B2,28.5
3,B3,7.5

# Molecular target: ScHof1
# Experiment: as above
# Method in brief: as §1
row,Binder,SPOT peptide array binding signal intensity
1,B1,≤ 0
2,B2,0.5
3,B3,2

# Molecular target: ScHse1
# Experiment: as above
# Method in brief: as §1
row,Binder,SPOT peptide array binding signal intensity
1,B1,254
2,B2,140
3,B3,4

# Molecular target: ScLsb1
# Experiment: as above
# Method in brief: as §1
row,Binder,SPOT peptide array binding signal intensity
1,B1,46.5
2,B2,3.5
3,B3,0.5

# Molecular target: ScLsb2
# Experiment: as above
# Method in brief: as §1
row,Binder,SPOT peptide array binding signal intensity
1,B1,≤ 0
2,B2,≤ 0
3,B3,≤ 0

# Molecular target: ScLsb3
# Experiment: as above
# Method in brief: as §1
row,Binder,SPOT peptide array binding signal intensity
1,B1,282
2,B2,5
3,B3,1800

# Molecular target: ScLsb4
# Experiment: as above
# Method in brief: as §1
row,Binder,SPOT peptide array binding signal intensity
1,B1,124
2,B2,≤ 0
3,B3,≤ 0

# Molecular target: ScMyo3
# Experiment: as above
# Method in brief: as §1
row,Binder,SPOT peptide array binding signal intensity
1,B1,20.8
2,B2,16
3,B3,0.5

# Molecular target: ScMyo5
# Experiment: as above
# Method in brief: as §1
row,Binder,SPOT peptide array binding signal intensity
1,B1,8
2,B2,9
3,B3,≤ 0

# Molecular target: ScNbp2
# Experiment: as above
# Method in brief: as §1
row,Binder,SPOT peptide array binding signal intensity
1,B1,636
2,B2,1.5
3,B3,13

# Molecular target: ScPex13
# Experiment: as above
# Method in brief: as §1
row,Binder,SPOT peptide array binding signal intensity
1,B1,186
2,B2,1
3,B3,981

# Molecular target: ScRvs167
# Experiment: as above
# Method in brief: as §1
row,Binder,SPOT peptide array binding signal intensity
1,B1,11.8
2,B2,20.8
3,B3,4.17

# Molecular target: ScSho1
# Experiment: as above
# Method in brief: as §1
row,Binder,SPOT peptide array binding signal intensity
1,B1,530
2,B2,≤ 0
3,B3,1320

# Molecular target: ScSla1-D1-D2
# Experiment: as above
# Method in brief: as §1
row,Binder,SPOT peptide array binding signal intensity
1,B1,245
2,B2,≤ 0
3,B3,11

# Molecular target: ScSla1-D3
# Experiment: as above
# Method in brief: as §1
row,Binder,SPOT peptide array binding signal intensity
1,B1,228
2,B2,9
3,B3,1.75

# Molecular target: SpAbp1-D1
# Experiment: as above
# Method in brief: as §1
row,Binder,SPOT peptide array binding signal intensity
1,B1,21
2,B2,6
3,B3,481

# Molecular target: SpBbc1
# Experiment: as above
# Method in brief: as §1
row,Binder,SPOT peptide array binding signal intensity
1,B1,2.5
2,B2,2.75
3,B3,0.5

# Molecular target: SpBzz1-D1
# Experiment: as above
# Method in brief: as §1
row,Binder,SPOT peptide array binding signal intensity
1,B1,324
2,B2,458
3,B3,344

# Molecular target: SpBzz1-D2
# Experiment: as above
# Method in brief: as §1
row,Binder,SPOT peptide array binding signal intensity
1,B1,4.25
2,B2,≤ 0

# Molecular target: SpCyk3
# Experiment: as above
# Method in brief: as §1
row,Binder,SPOT peptide array binding signal intensity
1,B1,4
2,B2,7

# Molecular target: SpHof1
# Experiment: as above
# Method in brief: as §1
row,Binder,SPOT peptide array binding signal intensity
1,B1,52.5
2,B2,29.5

# Molecular target: SpHof1-2
# Experiment: as above
# Method in brief: as §1
row,Binder,SPOT peptide array binding signal intensity
1,B1,36.5
2,B2,22.5

# Molecular target: SpHof1-3
# Experiment: as above
# Method in brief: as §1
row,Binder,SPOT peptide array binding signal intensity
1,B1,18.5
2,B2,23

# Molecular target: SpHse1
# Experiment: as above
# Method in brief: as §1
row,Binder,SPOT peptide array binding signal intensity
1,B1,456
2,B2,66.2

# Molecular target: SpLsb1
# Experiment: as above
# Method in brief: as §1
row,Binder,SPOT peptide array binding signal intensity
1,B1,4.5
2,B2,≤ 0

# Molecular target: SpLsb4
# Experiment: as above
# Method in brief: as §1
row,Binder,SPOT peptide array binding signal intensity
1,B1,349
2,B2,31

# Molecular target: SpMyo1
# Experiment: as above
# Method in brief: as §1
row,Binder,SPOT peptide array binding signal intensity
1,B1,85.5
2,B2,16

# Molecular target: SpNbp2
# Experiment: as above
# Method in brief: as §1
row,Binder,SPOT peptide array binding signal intensity
1,B1,272
2,B2,2

# Molecular target: SpPex13
# Experiment: as above
# Method in brief: as §1
row,Binder,SPOT peptide array binding signal intensity
1,B1,124
2,B2,19

# Molecular target: SpRvs167
# Experiment: as above
# Method in brief: as §1
row,Binder,SPOT peptide array binding signal intensity
1,B1,27
2,B2,16

# Molecular target: SpSla1-D1-D2
# Experiment: as above
# Method in brief: as §1
row,Binder,SPOT peptide array binding signal intensity
1,B1,3
2,B2,3

# Molecular target: SpSla1-D3
# Experiment: as above
# Method in brief: as §1
row,Binder,SPOT peptide array binding signal intensity
1,B1,297
2,B2,6

# — the supplement of paper PMC4466140
